In PubChem BioAssay AID1918 (Vanderbilt High Throughput Screening Facility, 2009) one finds B-score data, which are given here for 97 compounds.

Hit rate of the full screen: of about 130,000 compounds, about 2,500 (1.9%) were called active. This excerpt belongs to a sample that is enriched for actives. Unmarked numbers belong to inactive results.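 How the source made its calls: active means signal ratio slope over the read window, or its plate-corrected B-score, at least 3 SD from the plate mean, either direction; inactive means the rest.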

The target of this assay is ATP-sensitive inward rectifier potassium channel 1 (Homo sapiens) (UniProt P48048). The experiment in a line: Kir1.1 channel activity modulation, library screen – cell-based, thallium flux, MLSMR library, primary screen (AID 1918).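 Further: B-score of the F/F0 ratio slope over 7 to 12 s after thallium.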 The settings on record: Tet-inducible ROMK, thallium flux fluorescence; at 10 µM; actives lie on both sides.
ATP-sensitive inward rectifier potassium channel 1 (Homo sapiens), sequence (P48048 whole entry, looked up): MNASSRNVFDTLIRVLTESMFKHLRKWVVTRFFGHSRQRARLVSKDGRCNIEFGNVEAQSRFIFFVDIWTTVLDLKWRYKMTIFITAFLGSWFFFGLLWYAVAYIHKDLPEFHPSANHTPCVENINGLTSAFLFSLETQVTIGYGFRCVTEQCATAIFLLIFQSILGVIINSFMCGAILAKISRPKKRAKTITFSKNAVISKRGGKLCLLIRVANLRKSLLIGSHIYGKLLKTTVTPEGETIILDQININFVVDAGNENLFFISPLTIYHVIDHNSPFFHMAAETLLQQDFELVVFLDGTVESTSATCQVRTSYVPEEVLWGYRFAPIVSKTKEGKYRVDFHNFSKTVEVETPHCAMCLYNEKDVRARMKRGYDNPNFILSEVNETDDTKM
Regarding `CC(=O)Nc1ccc(NC(=O)CSc2nnc(COc3ccccc3C)n2CC2CCCO2)cc1` (configuration not stated), the B-score was -0.134.

Consider `Cc1cccc(NC(=O)CSc2nnc(CCNC(=O)OC(C)(C)C)o2)c1C`, for which the B-score is 0.146.

For `O=C(CCC1CCCN(C(=O)Cc2ccc(F)cc2)C1)N1CCN(c2ccccn2)CC1` (configuration not stated), the B-score was 2.32.

As for `CC(=O)Oc1ccc(C)cc1N1C(=O)c2ccc(C(=O)O)cc2C1=O`, the B-score is 0.575.

As for `Cc1cc(=O)[nH]c2nnnn12`, the B-score is -0.253.

In the case of `CN(C)/C=C(/C(=O)c1ccc(Cl)c(Cl)c1)c1nnnn1-c1ccccc1`, the B-score was -2.28 (active).

For `CCO/C=C1\C(=O)N(c2ccc(OCC)cc2)C(=O)c2ccccc21`, the B-score is -0.0391.

On to `COc1cccc(CC2(CO)CCCN(CC3=Cc4cc(OC)ccc4OC3)C2)c1` (configuration not stated), for which the B-score is -0.447.

Regarding `O=C(Nc1ccccc1Cl)c1ccc2nsnc2c1`, the B-score is -0.621.

For the compound `COc1cccc(CN2CCNC(=O)C2CC(=O)N(C)CCc2ccccn2)c1` (configuration not stated), the B-score was 0.0523.

Consider `COc1ccc(C(CCNCc2ccccc2F)c2ccc(F)cc2)cc1` (configuration not stated), for which the B-score was -2.56 (active).

On to `CCCCc1nc(NCCN)c(C#N)c2c1CSC(C)(C)C2`, for which the B-score is -3.92 (active).

As for `COc1cc2c(cc1OC)CN(C(=O)c1cc(=O)c3ccccc3o1)CC2`, the B-score was 2.64.

Consider `CSc1cccc(NC(=S)N(C(C)C)C(C)c2ccccn2)c1` (configuration not stated), for which the B-score is -0.872.

For `Cc1ccccc1-n1nc(SCC(=O)O)sc1=S`, the B-score is -0.00827.

On to `COc1ccc(CCNC(=O)COC(=O)Cc2cc(OC)c(OC)c(OC)c2)cc1`, for which the B-score was 0.986.

Regarding `CCOCCCNCc1cc(Br)ccc1OCC`, the B-score is -0.61.

Turning to `CC(C)OC(=O)CN1C(=O)C(=O)c2ccccc21`, the B-score was -0.327.

For the compound `COc1ccc(C(C)=O)cc1CSc1nc2nc(C)cc(C)n2n1`, the B-score is 1.28.

Regarding `CCOc1ccc2cc(C#N)c(SCC(=O)OC)nc2c1`, the B-score was -0.501.

As for `CCN(CCn1cccn1)Cc1cn[nH]c1-c1ccc(OC)cc1F`, the B-score is 0.488.

Take `O=C(COC(=O)c1ccccc1F)Nc1cc(S(=O)(=O)N2CCOCC2)ccc1N1CCCC1`: the B-score was -0.699.

With `NS(=O)(=O)c1cccc(NC(=O)COC(=O)/C=C/c2ccco2)c1`, the B-score was 1.2.

As for `CCN(CC)S(=O)(=O)c1ccc(Cl)c(NC(=O)c2ccncc2)c1`, the B-score is -0.305.

Turning to `N#C/C(=C\c1ccccc1C(F)(F)F)C(=O)Nc1ccccc1F`, the B-score was -4.23 (active).

On to `Cc1[nH]n(-c2cccc(Cl)c2)c(=O)c1/C=N/n1c(C)nc2ccccc2c1=O`, for which the B-score is 0.302.

Regarding `COCCNC(=O)c1ccc(-n2c(SCc3cccnc3)nc3ccccc3c2=O)cc1`, the B-score is -0.255.

Consider `COc1ccc(N2CCN(C(=O)COc3ccc4c(C)cc(=O)oc4c3)CC2)cc1`, for which the B-score was -0.589.

`NC(=O)C1(C(N)=O)OC1c1ccc(Cl)cc1Cl` (configuration not stated): the B-score is 0.219.

Regarding `COc1cccc(NCCC(=O)c2cccc([N+](=O)[O-])c2)c1`, the B-score is 1.54.

For the compound `C/C=C/C=C/C(=O)OCC(=O)Nc1ccc(Cl)cc1`, the B-score was -0.0163.

For `Cc1ccnc(NC(=O)CCC(=O)N(CC(=O)NCc2ccccc2)Cc2ccco2)c1`, the B-score was -0.274.

In the case of `O=c1[nH]c(N2CCN(Cc3ccc4c(c3)OCO4)CC2)nc2c1CCCC2`, the B-score is -1.42.

Consider `CCOc1cc(/C=C(\C#N)c2nc(-c3cccs3)c(NC(C)=O)s2)ccc1O`, for which the B-score is -2.6 (active).

As for `O=C(Cc1ccc(Br)cc1)N1CCN(c2ccccn2)CC1`, the B-score was -2.13 (active).

With `CN1CCN(c2ccc(S(=O)(=O)N3CCCCC3)cc2NC(=O)Cc2ccccc2F)CC1`, the B-score was -4.06 (active).

Regarding `Cc1cc([N+](=O)[O-])nn1CCCC(=O)Nc1cccnc1Cl`, the B-score was 0.471.

As for `Oc1ccccc1/C=N/n1c(-c2cccs2)n[nH]c1=S`, the B-score is 0.503.

`Cc1cc(C)c(C(N)=O)c(Cl)n1`: the B-score is 0.133.

As to `Cc1cccc(C(=O)Nc2ccccc2C(=O)NCc2cccnc2)c1`, the B-score is -0.294.

As to `CCOc1cccc(-n2nnnc2-c2ccc(OC)cc2)c1`, the B-score was 2.1.

As to `C=CCn1c(COc2ccc(F)cc2)nnc1SCC(=O)Nc1cccc(S(N)(=O)=O)c1`, the B-score was 0.118.

Regarding `CC(C)(C)NC(=O)NC(=O)COC(=O)Cc1c(F)cccc1Cl`, the B-score was -0.0671.

For `CCN(CC(=O)NCc1cccs1)S(=O)(=O)c1ccc(NC(C)=O)cc1`, the B-score is -0.12.

Consider `Cc1sc2c(c1C)c(=O)n(-c1ccccc1)c(=O)n2CC(=O)NCC1CCCO1` (configuration not stated), for which the B-score was 0.885.

Turning to `CSCCNCc1cn(-c2ccc(F)cc2F)nc1-c1ccccc1C`, the B-score was -0.924.

Consider `CCOc1ccc2nc(N3CCCN(C(=O)Nc4ccccc4C)CC3)c(C#N)cc2c1`, for which the B-score was -5.81 (active).

As for `O=C(Nc1cccnc1)c1ccc(Cl)c([N+](=O)[O-])c1`, the B-score is 0.478.

With `S=C(c1ccc(-c2ccccc2)o1)N1CCCCC1`, the B-score is -1.97.

As to `COc1ccccc1C(=O)N1CC2(C)CC1CC(C)(C)C2` (configuration not stated), the B-score was -0.0792.

`C/C(=N\NC(=O)CSc1nc2ccccc2c(=O)n1-c1ccccc1C)c1cccs1`: the B-score was 0.111.

With `COc1cccc(NC(=O)COC(=O)CCOc2ccccc2OC)c1`, the B-score is 2.55.

Consider `CCC(=O)Nc1sc(C(=O)Nc2ccccc2)c(C)c1C(=O)OC`, for which the B-score is -1.11.

Turning to `Cc1ccc(CNC(=O)C2CCCN(S(C)(=O)=O)C2)cc1` (configuration not stated), the B-score was 0.0583.

In the case of `COc1ccc(NC(=S)Nc2ccc(S(N)(=O)=O)cc2)c(C)c1`, the B-score was 0.982.

`O=c1cnnc(Nc2ccccc2F)[nH]1`: the B-score is 0.476.

With `COc1ccc(CC(=O)N[C@@H](CCSC)c2nc3ccccc3[nH]2)cc1`, the B-score was -1.58.

`CC(C(=O)NC1CCCC1)N(c1ccc(Oc2ccccc2)cc1)S(C)(=O)=O` (configuration not stated): the B-score is -3.71 (active).

Turning to `CC(C)C(c1nnnn1C(C)(C)C)N1CCN(Cc2cccnc2)CC1` (configuration not stated), the B-score is 1.58.

On to `CCOC(=O)C(NC(C)=O)C(=O)Nc1ccc(OC)cc1` (configuration not stated), for which the B-score is 2.1.

Regarding `OCC1(Cc2ccccc2C(F)(F)F)CCN(Cc2cccc3cnccc23)CC1`, the B-score was -2.15.

Consider `COc1ccc(CC(=O)NC(C)CCc2ccccc2)cc1` (configuration not stated), for which the B-score is -0.201.

`CC(C)(C)n1nnnc1C(c1ccc2ncccc2c1)N1CCSCC1` (configuration not stated): the B-score was -0.18.

Turning to `CC(NC(=O)COC(=O)c1cc(=O)[nH]c2ccccc12)c1ccccc1` (configuration not stated), the B-score was -0.0559.

As for `CCOC(=O)C1CCN(S(=O)(=O)c2cc(F)ccc2OC)CC1`, the B-score was -0.346.

For `O=C(Nc1cccc(C(F)(F)F)c1)c1ccc(N2CCNCC2)c([N+](=O)[O-])c1`, the B-score is -4.07 (active).

For the compound `O=C(Nc1ccc(N2C(=O)c3cccc4cccc(c34)C2=O)cc1)c1ccc(N2CCCCC2)c([N+](=O)[O-])c1`, the B-score was -0.618.

On to `O=C(CN1C(=O)NC(Cc2ccccc2)(Cc2ccccc2)C1=O)NCC1CCCCC1`, for which the B-score was -4.09 (active).

`CCCc1ccc(OCC(=O)NNC(=S)NC(=O)c2ccco2)cc1`: the B-score is 4.19 (active).

On to `Cc1ccc(C(=O)N/C(=C\c2ccco2)C(=O)NC2CCS(=O)(=O)C2)cc1` (configuration not stated), for which the B-score is 0.484.

For the compound `Cc1ccccc1N1CCN(CCCOc2ccc3c(C)cc(=O)oc3c2)CC1`, the B-score is -4.08 (active).

Regarding `CCOC(=O)C(C)Oc1cccc2c(=O)n(CC(=O)NCCc3ccc(OC)c(OC)c3)ccc12` (configuration not stated), the B-score is -0.831.

In the case of `Cc1ccc(S(=O)(=O)N2CCC(N3CCCCCC3)CC2)cc1`, the B-score was 0.651.

For `Cc1cs/c(=N\N=C\c2ccc(O)cc2)n1Cc1ccco1`, the B-score is -2.07.

Regarding `CNc1nccc(-c2ccc(Cl)cc2)c1C#N`, the B-score is -3.41 (active).

`COc1ccccc1-n1ccnc1SCC(=O)NC(C)(C)C`: the B-score was -0.243.

For `CCC(CC)c1nnc(NC(=O)c2nn(C)c(=O)c3ccccc23)s1`, the B-score was -0.146.

`CC(C)OCC(O)CN1CCN(C(c2ccccc2)c2ccccc2)CC1` (configuration not stated): the B-score is -0.0404.

On to `Cc1cc(C)nc(Nc2cc([N+](=O)[O-])ccc2C)n1`, for which the B-score was -0.867.

As for `COc1cccc(C2Nc3cccc4cccc(c34)N2)c1`, the B-score was -0.051.

In the case of `CCCCCCCCCCOC(=O)C[N+](C)(C)CC1CCCCC1O` (configuration not stated), the B-score is -1.79 (active).

For `Fc1ccc2[nH]c3c(N4CCSCC4)ncnc3c2c1`, the B-score is -5.22 (active).

For the compound `Cc1cccc(-n2c(C)cc(/C=N\NC(=O)c3cccs3)c2C)c1`, the B-score is 0.454.

With `COc1cc(NC(=O)COC(=O)c2cnc(C)cn2)c(C)cc1[N+](=O)[O-]`, the B-score was -0.377.

Regarding `C/C(=N/NC(=O)CSc1ccccn1)c1ccc([N+](=O)[O-])cc1`, the B-score is -0.494.

With `Cn1c(CNc2nc(-c3ccccc3)cs2)nnc1SCC(=O)c1ccccc1`, the B-score was -4.43 (active).

Turning to `COc1ccc(CC(=O)Nc2cc(S(=O)(=O)N3CCCCC3)ccc2N2CCN(C)CC2)cc1`, the B-score is 0.269.

As to `Cc1ccccc1C(OCC(O)CN1CCCCC1CCO)c1ccccc1` (configuration not stated), the B-score is -4.16 (active).

As for `O=C(Nc1ccncc1)c1ccccc1[N+](=O)[O-]`, the B-score is -0.131.

In the case of `CCC1(C)Cc2c(sc3nc(SC)nc(N)c23)CO1` (configuration not stated), the B-score is -1.15.

Regarding `O=C(COC(=O)c1cnccn1)Nc1cccc2ccccc12`, the B-score is 0.345.

With `COc1cccc(-n2c(=S)sc3c(=O)n(-c4ccccc4OC)c(SCC4OCCO4)nc32)c1`, the B-score was 0.408.

As to `Cc1cccc(-n2c(SCC(=O)Nc3cccc(S(=O)(=O)NC4=NCCCCC4)c3)nc3ccccc3c2=O)c1C`, the B-score is -5.4 (active).

Regarding `CN(C)c1ccc2c(=O)[nH][nH]c(=O)c2c1`, the B-score was 0.291.

On to `Cc1ccc([N+](=O)[O-])c(OCCCNCC(C)O)c1` (configuration not stated), for which the B-score was -0.00821.

Regarding `Nc1ncnc(Nc2cccc(Cl)c2Cl)n1`, the B-score was -0.357.

Turning to `CC(C)C(c1nnnn1Cc1ccccc1)N1CCC(C(N)=O)CC1` (configuration not stated), the B-score is 0.519.
